Test results from PubChem BioAssay (NCI).
This is part of a sample that, as a whole, favours compounds with a hit. Of some 83,000 tested, about 20% had one in any assay.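 Single-concentration screen, 48 h exposure, 96-well plates. Endpoint: percent growth. Below 10 = active.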 Active and inactive are the calls of the source.

Test system: SF-539 CNS
Assay: NCI-60 one-dose screen, 48 h (100 = growth as untreated, 0 = no growth, -100 = all killed)
Conditions: 10 µM unless noted

SMILES	growth
CC1=N/C(=C\c2cccc(Br)c2)C(=O)O1	115% (inactive)
O=C1C=CC(=O)c2c1nc1n2CCCC1	74.9% (inactive)
Cc1ccc2c(NCCCN(C)C)c3c(C)nn(C)c3nc2c1	36.5% (inactive)
COC(=O)[C@H](C(C)C)n1c(=O)c2cc(OC)c(OC)cc2c2cnc3[nH]ccc3c21	9.26% (active)
NCCN1CCN(c2nccc(-c3ccc4ccccc4c3)n2)CC1	-4.96% (active)
Oc1cccc(Nc2nccc(-c3ccc4ccccc4c3)n2)c1	11% (inactive)
CN1CCN(c2ccc3nc(-c4ccc5nc(-c6ccc(OCCC(C)(C)C)cc6)[nH]c5c4)[nH]c3c2)CC1	-72.3% (active)
CCOC(=O)C(CC)n1c(=O)c2cc(OC)c(OC)cc2c2cnc3[nH]ccc3c21 (stereo unspecified)	66.3% (inactive)
O=C(Cn1cc(CN2C(=O)c3ccccc3S2(=O)=O)nn1)Nc1ccc([N+](=O)[O-])cc1Cl	101% (inactive)
COc1ccc2[nH]c(=O)c(/C=C/C(=O)c3ccc(Nc4nccc(-c5ccc6ccccc6c5)n4)cc3)cc2c1	101% (inactive)
Nc1ccc(Nc2nccc(-c3ccc4ccccc4c3)n2)cc1	55.4% (inactive)
CCN1CCN(Cc2ccc(NC(=O)Nc3nc4ccc(Oc5ccnc(C(=O)NC)c5)cc4s3)cc2C(F)(F)F)CC1	-85.2% (active)
COCCOc1ccc(-c2nc3ccc(-c4nc5ccc(N6CCN(C)CC6)cc5[nH]4)cc3[nH]2)cc1	-30.7% (active)
CCOC(=O)C(=Cc1ccccc1F)C(=O)OCC	98% (inactive)
COc1ccc(-c2cc(-c3cccnc3)nc3sc4c(=O)n(-c5ccc(C)cc5)nnc4c23)cc1OC	93.4% (inactive)
Oc1ccc(Nc2nccc(-c3ccc4ccccc4c3)n2)cc1	37% (inactive)

SMILES	growth
CC[C@H](Nc1nc(N)nc(C)c1C#N)c1nc2cccc(NCc3ccc(C(=O)NO)cc3)c2c(=O)n1-c1ccccc1	-18.8% (active)
CC[C@H](Nc1cc(C)nc(N)n1)c1nc2cccc(NCc3ccc(C(=O)NO)cc3)c2c(=O)n1-c1ccccc1	-20.6% (active)
CN(C)CCOc1ccc(-c2nc3ccc(-c4nc5ccc(N6CCN(C)CC6)cc5[nH]4)cc3[nH]2)cc1	49.8% (inactive)
O=C1C(Cl)=C(Cl)C(=O)c2c1nc1n2CCCC1	99.9% (inactive)
COc1ccc(-c2cn3c(-c4ccc(OC)cc4)cnc3c(Oc3ccc4c(C)cc(=O)oc4c3)n2)cc1	-21.1% (active)
COc1cc2cc(COc3nccc(-c4ccc(Cl)cc4)n3)c(=O)[nH]c2cc1OC	67.9% (inactive)
CC(C)CC(CC1=CCC2CC1C2(C)C)C1=C(O)C(C)(C)C(=O)C(C)(C)C1=O (stereo unspecified)	17% (inactive)
CN(C)C(=O)c1cc2cnc(Nc3ccc(-c4csc5c(=O)cc(N6CCNCC6)oc45)cc3)nc2n1C1CCCC1	-33% (active)
Nc1nc(-c2ccc(F)cc2)cc(-c2cnn(-c3ccccc3)n2)n1	106% (inactive)
O=C(CNC1C2CC3CC(C2)CC1C3)Sc1nnc2sc3ccccc3n12 (stereo unspecified)	94.3% (inactive)
CC(=O)/C(=C/c1cccc(Cl)c1)C(=O)c1ccccc1	105% (inactive)
CN1C2CCC1/C(=C\c1ccc(Cl)cc1)C1=C2[C@@H](c2ccc(Cl)cc2)C(C#N)=C(N)O1 (stereo partly specified)	94.2% (inactive)
O=C(/C=C/c1cccc(Br)c1)c1ccccc1	103% (inactive)
CN1CCN(Cc2ccc(NC(=O)c3[nH]ncc3Nc3ncnc4sccc34)cc2)CC1	-30.2% (active)
C[C@@H]1CC[C@@H]2[C@@H]1[C@H](OC(=O)/C=C/c1ccccc1)[C@]1(c3ccccc3)C[C@@H](OC(=O)CO)[C@@]2(C)O1	102% (inactive)
